Screening data (PubChem BioAssay)
CHX counter = counter-screen for Shiga toxin inhibitors: cycloheximide protein synthesis inhibition | cell reporter, cycloheximide protein synthesis inhibition counterscreen | max response, % | hit rate 12% among 300,000; in the data active = max response mostly above about 13%, no sharp cut-off; inactive = mostly below about 14%; also: read at 38.3 µM for the half of the compounds with a filed dose; 0% is about no effect
Pf growth 96h = inhibits malaria parasite growth, 96 h; P. falciparum luciferase reporter growth, 96 h; Potency, µM (top dose mostly 28.7 µM), for the others: at the top dose activity change, negative = inhibition, usual class: inhibitors; hit rate 6.9% among 320,000; also: potency is read from the fitted curve at half-maximal effect; % is scaled to controls: 0 for no effect and ±100 for the full control effect
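96 h incubation, 37 C, 5% CO2, of luciferase-reporter P. falciparum-infected RBCs (2% hematocrit, 0.05% parasitemia final) with test compounds; endpoint luminescence.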
MARV entry inh = Marburg virus entry inhibition. hit rate 1.8% among 300,000. Marburg virus pseudotyped entry inhibition, cell reporter. Potency, µM (series often up to 37.8 µM), for inactives: at the top dose activity change, negative = inhibition, actives largely listed as inhibitors. AID 540276; calls by dose curve; tested in HEK293 cells; also: potency is read from the fitted curve at half-maximal effect; % is scaled to controls: 0 for no effect and ±100 for the full control effect
LASV entry inh = inhibitors of Lassa virus binding or cell entry. Lassa virus pseudotype entry inhibition, cell reporter. Potency, µM (titrated, usually from 37.9 µM), for the others: at the top dose activity change, negative = inhibition, hits mostly inhibitors. hit rate 1.2% among 300,000; calls by dose curve; tested in HEK293 cells; also: potency is read from the fitted curve at half-maximal effect; % is scaled to controls: 0 for no effect and ±100 for the full control effect; nearly all actives have a fitted effect of over 50% in size
Shiga toxin inh = blocks Shiga toxin action in Vero cells | inhibition, % at 38.7 µM | hit rate 9.2% among 290,000 | Vero cells, Shiga toxin protein synthesis inhibition reporter; in the data active = inhibition mostly above about 28%, no sharp cut-off; inactive = mostly below about 43%; also: 0% is about no effect
Pf growth 48h = P. falciparum growth inhibition at 48 hours (one generation); hit rate 5.9% among 310,000; Potency, µM (highest dose often 28.7 µM), for the others: top-dose activity change, negative = inhibition, usual class: inhibitors; P. falciparum luciferase growth in erythrocytes, 48 h; also: potency is read from the fitted curve at half-maximal effect; % is scaled to controls: 0 for no effect and ±100 for the full control effect
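Here the parasites carry a stable luciferase gene and grow inside erythrocytes in Albumax-based RPMI medium with compound for one erythrocytic cycle. Activity is scored as loss of luminescent signal.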
* = called active by the depositor; [ ] = another dose, or the depositor's remark. This is a sample that favours compounds with a hit; in the whole collection about 19% have one here. Unless noted, calls follow the shape of the dose curve; as a rule, active = well fitted inhibition curve with a large enough effect; inconclusive = small, poorly fitted or top-dose-only effect, or another doubt; inactive = no such curve, though single readings can be large or run the other way.

`O=C(c1cc(-c2ccncc2)nc2ccccc12)N1CCN(c2ccccc2O)CC1` gave CHX counter -1.2, Pf growth 96h 4.65µM*, Shiga toxin inh -7.4 and Pf growth 48h 11.7µM*.
`COc1cc(OC)cc(C(=O)OCc2ccc([N+](=O)[O-])cc2)c1` gave CHX counter 7.4, Pf growth 96h 44.0%, MARV entry inh inconclusive, LASV entry inh -0.2%[46.1 µM], Shiga toxin inh -2.4 and Pf growth 48h -3.1%.
Screening O=C(CN1C(=O)c2ccccc2S1(=O)=O)c1ccc(F)c(F)c1 returned CHX counter 2.6, Pf growth 96h 0.0%, MARV entry inh 10µM*, LASV entry inh inconclusive, Shiga toxin inh -7.1 and Pf growth 48h 23.4%.
Screening NC(=O)c1ccc(NC(=O)CSc2nnc(C3CCCCC3)n2N)cc1 returned CHX counter -1.8, Pf growth 96h 31.1%, Shiga toxin inh -7.8 and Pf growth 48h 29.4%.
CCCCN(CC)CCNC(=O)C1c2cc(OC)c(OC)cc2C(=O)N2CCc3ccccc3C12 (configuration not stated) was read as CHX counter -4.7, Pf growth 96h 10.4µM*, MARV entry inh -7.2%[46.1 µM], LASV entry inh -1.3%, Shiga toxin inh -8.4 and Pf growth 48h inconclusive.
For CC1CCN(CCOc2ccc(OCc3ccccc3)cc2)CC1 the results were CHX counter 39.1*, Pf growth 96h -21.8%, MARV entry inh inconclusive, LASV entry inh -7.8%, Shiga toxin inh 54.0* and Pf growth 48h 15.0%.
Cc1c(OC(C)C(=O)N2C[C@H]3C[C@@H](C2)c2cccc(=O)n2C3)ccc2c3c(c(=O)oc12)CCC3 (some centres not stated) was read as CHX counter -0.9, Pf growth 96h 10.4µM*, Shiga toxin inh -3.2 and Pf growth 48h -19.3%.
`CC1(C(=O)N2CCC(CO)(Cc3cccc(C(F)(F)F)c3)CC2)CC1` gave CHX counter -1.6, Pf growth 96h 16.5µM*, Shiga toxin inh 6.1 and Pf growth 48h 20.9%.
For COc1cccc(OC)c1C(=O)NCCN1CCN(C(=O)c2c(OC)cccc2OC)CC1 the results were CHX counter -4.9, MARV entry inh 5.7%, LASV entry inh 1.6%, Shiga toxin inh -6.2 and Pf growth 48h 2.4%.
For Cn1c(=O)c2c(SCC(=O)Nc3cccc(F)c3)nc(-c3ccco3)nc2n(C)c1=O the results were CHX counter -2.3, Pf growth 96h -16.8%, MARV entry inh -15.3%, LASV entry inh -9.6%, Shiga toxin inh -6.1 and Pf growth 48h -5.0%.
Screening O=C(NCCN1CCCC1)c1ccc(Br)cc1 returned CHX counter -3.8, Pf growth 96h -36.8%, MARV entry inh 0.0%, LASV entry inh 4.8% and Pf growth 48h 58.0%.
`CN(Cc1ccccn1)C(=O)c1ccc2nc(Cc3cccc(Cl)c3)oc2c1` gave CHX counter 12.5, Pf growth 96h inconclusive, MARV entry inh -15.5%, LASV entry inh -29.0%, Shiga toxin inh -18.7 and Pf growth 48h -1.1%.
Cc1cc(Sc2nc(N)ncc2[N+](=O)[O-])ncn1 was read as CHX counter 4.7, Pf growth 96h -12.2%, MARV entry inh inconclusive, LASV entry inh -11.4%, Shiga toxin inh -6.8 and Pf growth 48h 31.5%.
For CCOC(=O)c1nn(-c2ccccc2)c(C#N)c1NC(=O)c1nn(CC)cc1Br the results were CHX counter 10.2, Pf growth 96h -6.1%, MARV entry inh 0.1%, LASV entry inh inconclusive, Shiga toxin inh -5.8 and Pf growth 48h inconclusive.
`CSc1ccccc1NC(=O)C(=O)c1c[nH]c2ccccc12` gave CHX counter 42.3*, Pf growth 96h 99.2%, MARV entry inh 13.5%[46.1 µM], LASV entry inh 0.2%, Shiga toxin inh 116.9* and Pf growth 48h 159.5%.
Screening Cn1c(CCC(N)=O)nnc1SCC(=O)Nc1ccccc1C(=O)NC1CC1 returned Pf growth 96h 0.9% and Pf growth 48h 1.9%.
CCCCOC(=O)Cn1cnc2ccc(Br)cc2c1=O was read as CHX counter -2.8, Pf growth 96h inconclusive, MARV entry inh -0.5%, LASV entry inh 0.7%, Shiga toxin inh -10.0 and Pf growth 48h 9.7%.
COc1ccc(C(CNC(=O)c2oc3ccc(F)cc3c2C)N2CCCCC2)cc1 (configuration not stated) was read as CHX counter -4.3, Pf growth 96h 17.8%, Shiga toxin inh -1.9 and Pf growth 48h inconclusive.
For COc1ccc(NS(=O)(=O)c2cccc(C(=O)N3CCCCCC3)c2)cc1 the results were Pf growth 96h 1.2%, MARV entry inh -6.3%, LASV entry inh inconclusive and Pf growth 48h -0.8%.
CSc1nc(C(=O)N2CCc3c([nH]c4ccccc34)C2c2ccccn2)cs1 (configuration not stated) was read as CHX counter -2.6, Pf growth 96h 18.1%, MARV entry inh inconclusive, LASV entry inh -10.8%, Shiga toxin inh -4.4 and Pf growth 48h 0.0%.
